This is an account of results in PubChem BioAssay (NCI).

Molecules are shown by their SMILES. About 83,000 compounds went through this panel and 20% of them were active in at least one assay; those are over-represented in the sample as a whole.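 48-hour exposure, single concentration, 96-well plates; percent growth endpoint where 0 means no net growth. Active: below 10.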 Unmarked numbers belong to inactive results. The source made the active and inactive calls.

Holding throughout (experiment): NCI-60 one-dose screen, 48 h (100 = growth as untreated, 0 = no growth, -100 = all killed)
Common to all, as to settings: 10 µM unless noted

The test system of test [1] is DU-145 prostate.
For test [2], the system named is K-562 leukemia.
Test [3] deals with MALME-3M melanoma.
Test [4] concerns MDA-MB-231 breast.
Test [5] has as its system RXF 393 renal.
The subject of test [6] is SF-268 CNS.
In test [7] the test system is SF-295 CNS.
Test [8] concerns SF-539 CNS.
The subject of test [9] is UACC-257 melanoma.
The test system of test [10] is M14 melanoma.
In test [11] the test system is HCT-15 colon.
Test [12] deals with HT29 colon.
For test [13], the system named is SNB-75 CNS.
Test [14] concerns SNB-19 CNS.
For test [15], the system named is U251 CNS.
In test [16] the test system is PC-3 prostate.
The subject of test [17] is SK-MEL-5 melanoma.
For test [18], the system named is UACC-62 melanoma.
In test [19] the test system is LOX IMVI melanoma.
Test [20] concerns SK-MEL-28 melanoma.

Consider `CCCCOC(=O)c1c(C)[nH]c(/C=C2\N=C(c3ccc[nH]3)C=C2OC)c1C`, for which the growth in [1] was 18.5%; in test [2] it was 9.48% (active); in test [3], -56.5% (active); in [4], -49.7% (active); in test [5], -12.6% (active); in test [6], 19.9%. Also, the growth in test [7] was -61.9% (active); in test [8], -36.2% (active); in test [9], -12% (active); in test [10], -18.6% (active); in test [11], -1.74% (active); in test [12], 1.64% (active). Also, the growth in test [13] is -20% (active); in test [14], 26.6%; in test [15] it was 1.25% (active); in test [16], 13.9%; in [17], -98% (active); in [18] it was -28% (active). Moreover, the results for the growth in test [19] and in test [20] were -65.8% (active) and -14% (active), respectively.
For the compound `CCOc1cc(NC(=O)c2ccccc2)c(OCC)cc1N`, the growth in test [1] is 110%; in test [2] it was 113%; in [3], 147%; in test [4] it was 104%; in test [5], 117%; in [6], 106%. For the same compound, the growth in test [7] was 121%; in test [8] it was 112%; in test [9], 118%; in [10], 116%; in test [11] it was 111%; in [12], 121%. Also, the growth was 106% in test [13]; 105% in test [14]; 106% in test [15]; 104% in test [16]; 107% in test [17]; 106% in [18]. Besides, the figures for the growth in test [19] and in test [20] were 100% and 118%, respectively.
With `Nc1nc(N)c2c(n1)NC(c1ccc(F)cc1)C1CCc3ccccc3C1=N2` (stereo not given), the growth in test [1] was 62.1%; in [2] it was 21.4%; in test [3], 17.2%; in [4], 80.8%; in test [5], 83.1%; in test [6], 76.1%. In addition, the growth was 34.2% in test [7]; 56.8% in test [8]; 45.6% in test [9]; 62.8% in [10]; 49.6% in [11]; 27.9% in [12]. The growth in test [13] is 63.1%; in [14] it was 70.7%; in [15], 41.8%; in test [16] it was 45%; in [17] it was 1.07% (active); in test [18], 47.5%. In addition, the growth in test [19] was 52.8%; in [20], 93.4%.
In the case of `c1ccc(-c2nnc(-c3c[nH]c4ncccc34)s2)cc1`, the growth was 87.4% in test [1]; 83.9% in [2]; 88% in [3]; 86.8% in test [4]; 94.5% in test [5]; 86.2% in test [6]. Also, the growth was 96.8% in test [7]; 96.9% in test [8]; 109% in [9]; 97.8% in test [10]; 83.4% in test [11]; 106% in test [12]. For the same compound, the growth is 59.6% in test [13]; 91.7% in test [14]; 93.2% in [15]; 81.6% in test [16]; 91.6% in [17]; 81.2% in [18]. Also, the values for the growth in [19] and in test [20] were 97% and 99.6%, respectively.
For `c1cc2ccc3cc2cc1CNCCN1CCNCc2ccc4ccc(cc4c2)CNCCN(CCNC3)CCNCc2ccc3ccc(cc3c2)CNCC1`, the growth was -10.1% (active) in [1]; 12.6% in [2]; -13% (active) in test [3]; -23.7% (active) in test [4]; 11.4% in [5]; -13.6% (active) in test [6]. For the same compound, the growth was 66.8% in [7]; -41% (active) in [8]; 100% in [9]; 96.3% in [10]; 94.5% in test [11]; 1.47% (active) in test [12]. The growth was -12.6% (active) in test [13]; -7.68% (active) in [14]; -4.66% (active) in test [15]; -0.11% (active) in test [16]; 88.6% in [17]; 30.1% in test [18]. Besides, the growth was -7.72% (active) in test [19] and 62.8% in test [20].
As to `COC(=O)[C@]1(C)CC[C@]2(C)CC[C@]3(C)C(=CC(=O)[C@@H]4[C@@]5(C)CCC(=O)NC(C)(C)[C@@H]5CC[C@]43C)[C@@H]2C1`, the growth is -24.1% [100 µM] (active) in test [1]; 4.37% [100 µM] (active) in test [2]; -76.4% [100 µM] (active) in [3]; -80.2% [100 µM] (active) in test [4]; -85.5% [100 µM] (active) in [5]; -55.3% [100 µM] (active) in [6]. Also, the growth is -70.6% [100 µM] (active) in test [7]; -85% [100 µM] (active) in [8]; -30.3% [100 µM] (active) in test [9]; -39.1% [100 µM] (active) in [10]; -19.6% [100 µM] (active) in test [11]; -55% [100 µM] (active) in test [12]. The growth was -83.3% [100 µM] (active) in test [13]; -89.8% [100 µM] (active) in test [14]; -89.2% [100 µM] (active) in test [15]; -65.8% [100 µM] (active) in test [16]; -94% [100 µM] (active) in [17]; -88.9% [100 µM] (active) in test [18]. For the same compound, the growth was -97.7% [100 µM] (active) in test [19] and -67.3% [100 µM] (active) in test [20].
With `C[C@H]1[C@H](C)CC[C@]2(COC(=O)CCC(=O)O)CC[C@]3(C)C(=CC[C@@H]4[C@@]5(C)CCCNC(C)(C)[C@@H]5CC[C@]43C)[C@H]12`, the growth was 79.8% [100 µM] in [1]; 48.9% [100 µM] in test [2]; 77.1% [100 µM] in test [3]; 45.1% [100 µM] in test [4]; 53% [100 µM] in [5]; 62.5% [100 µM] in test [6]. The growth is 59.1% [100 µM] in test [7]; 50.9% [100 µM] in test [8]; 78.5% [100 µM] in test [9]; 92% [100 µM] in test [10]; 65.9% [100 µM] in test [11]; 52.2% [100 µM] in [12]. Also, the growth in [13] was -2.3% [100 µM] (active); in [14] it was 53.1% [100 µM]; in test [15], 60.7% [100 µM]; in [16], 32.7% [100 µM]; in [17] it was 46.2% [100 µM]; in [18], 56.3% [100 µM]. Besides, the results for the growth in test [19] and in test [20] were 70.5% [100 µM] and 82.2% [100 µM], respectively.
